TDP1 inh: blocks human tyrosyl-DNA phosphodiesterase 1; AID 485290; actives 0.28% (n = 350,000); recombinant TDP1, AlphaScreen DNA substrate cleavage; Q9NUW8; Potency, µM (highest dose often 130 µM), without a hit: at the highest dose activity change, negative = inhibition, hits mostly inhibitors; further: potency means the concentration at half of the fitted maximal effect; nearly all actives have a fitted effect of over 40% in size
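AlphaScreen read-out: signal falls as enzyme removes the 3' tyrosine-FITC from a 5'-biotinylated DNA oligo (15 nM, 5 min, RT). Enzyme was E. coli-made recombinant Tdp1 at 1 nM, exposed to compound for 15 min beforehand; beads 10 ug/ml, 10 min.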
TDP1 cell noCPT: qHTS for Inhibitors of human tyrosyl-DNA phosphodiesterase 1 (TDP1): qHTS in cells in absence of CPT; DT40 Tdp1-/- hTDP1 cells, no CPT, ATP luminescence, 48 h; AID 686978, 2013; Potency, µM (series often up to 46.2 µM), inactives show top-dose activity change, negative = growth inhibition, usual class: inhibitors; actives 15% (n = 420,000); further: potency means the concentration at half of the fitted maximal effect; nearly all actives have a fitted effect of over 55% in size
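No-CPT arm: Tdp1-/-;hTDP1 DT40 cells (400/well) plus compounds, incubated ≥48 hr at 37 °C. Readout CellTiter-Glo luminescence.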
IL1B secr inh: blocks inflammasome-driven IL-1 beta release | AID 743279 | actives 4.7% (n = 360,000) | activity change, % at 57.5 µM | THP-1 LPS/ATP IL-1B secretion, AlphaLISA, 16 h; hits give low values; in the data active means activity change below about -50%; inconclusive means mostly about -30% to -49%
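THP-1 cells pretreated 1 hr with compounds (up to 57.5 uM final), then stimulated with LPS (250 ng/mL final) plus ATP (1.25 mM final); secreted IL-1B measured by AlphaLISA after 16 hr, decreased signal indicating inhibition.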
Six1-Eya2 blk: Six1/Eya2 interaction inhibition | Q15475+O00167 | AlphaScreen GST-Six1/His-Eya2 binding, biochemical; hits give low values | activity change, % (no concentration beside the values) | actives 0.56% (n = 360,000) | AID 651725; in the data active means activity change below about -65%; inconclusive means mostly about -30% to -63%
Target sequence (O00167 whole entry, looked up): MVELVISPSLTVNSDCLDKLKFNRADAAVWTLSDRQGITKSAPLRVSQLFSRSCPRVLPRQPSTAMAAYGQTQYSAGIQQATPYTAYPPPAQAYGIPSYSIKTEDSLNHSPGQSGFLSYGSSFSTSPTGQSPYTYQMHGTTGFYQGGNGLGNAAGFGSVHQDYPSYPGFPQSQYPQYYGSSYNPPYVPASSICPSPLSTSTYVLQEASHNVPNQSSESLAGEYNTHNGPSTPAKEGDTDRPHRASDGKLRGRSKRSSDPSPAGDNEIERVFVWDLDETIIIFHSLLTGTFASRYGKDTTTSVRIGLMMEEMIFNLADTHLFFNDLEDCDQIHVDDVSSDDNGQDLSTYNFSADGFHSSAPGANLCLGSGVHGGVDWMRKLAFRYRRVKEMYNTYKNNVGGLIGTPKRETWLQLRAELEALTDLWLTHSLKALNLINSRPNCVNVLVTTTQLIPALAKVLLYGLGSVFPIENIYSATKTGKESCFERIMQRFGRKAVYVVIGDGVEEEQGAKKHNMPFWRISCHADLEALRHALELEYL
Target sequence (Q15475 whole entry, looked up): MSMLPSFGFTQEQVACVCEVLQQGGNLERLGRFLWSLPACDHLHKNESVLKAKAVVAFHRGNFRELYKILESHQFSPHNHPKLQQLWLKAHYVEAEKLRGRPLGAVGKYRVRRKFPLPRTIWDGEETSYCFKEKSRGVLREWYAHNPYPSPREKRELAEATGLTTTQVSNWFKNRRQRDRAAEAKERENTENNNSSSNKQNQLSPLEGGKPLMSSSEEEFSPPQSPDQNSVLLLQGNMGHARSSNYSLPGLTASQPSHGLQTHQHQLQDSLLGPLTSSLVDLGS
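AlphaScreen luminescence read after one hour at 37 °C in darkness. Pin-transferred compounds met GST-Six1 and His-Eya2 protein (5X stock 250 nM/500 nM) plus glutathione donor and Ni-chelate acceptor beads (5X, 50 ug/mL).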
CtBP-E1A blk: inhibitors of CtBP/E1A interaction | actives 0.49% (n = 340,000) | activity change, % (no concentration beside the values) | AlphaScreen GST-E1A/His-CtBP binding, 1536-well; hits give low values; in the data active means activity change below about -65%; inconclusive means mostly about -30% to -63%
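AlphaScreen with 125 nM GST-E1A and 125 nM His-CtBP (5X stocks) in Tris pH 8.0, 300 mM NaCl, BSA, Tween 20, TCEP. Compounds preincubated 2 h at 37 deg C, then glutathione donor/nickel acceptor beads added for 1 h at 37 deg C in dark.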
TDP1 cell CPT: DT40-hTDP1 cell growth loss with CPT; chicken DT40 Tdp1-/-;hTDP1 cells + 20 nM CPT, ATP luminescence, 48 h; Potency, µM (top dose mostly 46.2 µM), for the others: top-dose activity change, negative = growth inhibition, most hits filed as inhibitors; actives 12% (n = 420,000); AID 686979; further: potency means the concentration at half of the fitted maximal effect; nearly all actives have a fitted effect of over 55% in size
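Cell growth measured by CellTiter-Glo luminescence after a minimum 48 h, 37 C compound exposure with 20 nM CPT in Tdp1-knockout DT40 cells stably expressing hTDP1, seeded 400/well; qHTS titration format.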
* = called active by the depositor; u = inconclusive; x = no result shown; [ ] = dose if it differs, or a comment. A selection: hits, their analogues and other compounds. The true share with any hit is near 18%. Unless noted, the call rests on the fitted dose curve; in most records, active means well fitted curve in the direction sought with a large enough effect; inconclusive means small, poorly fitted or top-dose-only effect, or another doubt; inactive means no such curve, though single readings can be large; an effect the other way counts as inactive or inconclusive. On the % scale 0 is the no-effect control and ±100 the full control effect.

SMILES | TDP1 inh | TDP1 cell noCPT | IL1B secr inh | Six1-Eya2 blk | CtBP-E1A blk | TDP1 cell CPT
CCOc1ccc(S(=O)(=O)N2CCN(C(=O)c3ccco3)CC2)cc1 | 6.6% | -18.9% | 13.7 | 10.2 | 2.3 | -0.6%
CC1CCCN(C(=O)c2sc3cc([N+](=O)[O-])ccc3c2Cl)C1 (configuration not stated) | 5.2% | 16.4µM* | -17.7 | -22.7 | -21.1 | 25.9µM*
Cc1cc2ccccc2nc1SCC(=O)NC1CCCCC1 | 5.6% | -0.9% | -14.7 | 0.6 | 11.0 | -12.2%
NNC(=O)c1ccc(Cn2cc(Br)cn2)cc1 | 3.8% | -2.9% | 13.5 | -3.5 | 7.2 | -6.9%
CC(=NNC(=O)c1ccncc1)c1ccc(O)cc1O | x | 7.31µM* | 108.6 | u | -75.8* | u
Cc1cc2nc(Sc3c([N+](=O)[O-])nc(C)n3Cc3ccccc3)[nH]c2cc1C | -1.8% | 11.6µM* | -97.6* | -4.1 | -3.0 | 7.31µM*
CN(Cc1ccco1)c1ccnc(-c2cccnc2)n1 | x | 36.4% | x | x | x | -2.1%
O=C(Nc1ccc2c(c1)OCCO2)c1cc2ccccc2o1 | 0.0% | u | -67.7* | -3.8 | -0.1 | -29.1%
CCCC(=O)OC1CC(C)N(C(=O)c2ccccc2)c2ccc(C)cc21 (configuration not stated) | -5.5% | 23.1µM* | 2.6 | -1.7 | 0.7 | u
Cc1cc(S(=O)(=O)Nc2nc(CN3CCOCC3)nc3sc4c(c23)CCC4)ccc1F | 0.6% | 25.9µM* | 29.1 | 0.1 | 2.9 | u
NC(=O)c1ccsc1NC(=O)COC(=O)Cc1ccccc1[N+](=O)[O-] | x | 20.6µM* | 39.0 | 1.9 | -9.9 | 23.1µM*
CN1CCN(S(=O)(=O)NC[C@H]2O[C@@H](n3cnc4c(N)ncnc43)[C@H](O)[C@@H]2O)CC1 | 0.7%[56.1 µM] | 18.6% | 11.7 | 5.5 | -23.3 | 5.4%
COC(=O)c1sc(N2C(=O)c3oc4ccc(F)cc4c(=O)c3C2c2ccc(C)cc2)nc1C (configuration not stated) | x | u | x | x | x | 1.7%
CCC(=O)N1CCN(c2ccc(NC(=O)c3cc4ccccc4o3)cc2)CC1 | 2.2% | 18.4µM* | -29.9 | 4.4 | 0.2 | u
O=C(CCCCCCCC(=O)N1CCCCCC1)N1CCCCCC1 | x | u | 0.2 | 4.6 | 1.6 | 23.1µM*
O=C(NCc1ccc(Cl)cc1)c1ccncc1 | x | -2.3% | 11.6 | -0.6 | 3.0 | -25.1%
CC(NC(=O)c1sc2cc([N+](=O)[O-])ccc2c1Cl)C(C)(C)C (configuration not stated) | 5.5% | 4.11µM* | u | -14.0 | -5.8 | 5.17µM*
COc1cc(C2C(=O)N(C3CCCC3)CC(=O)N2Cc2ccco2)ccc1OC(C)C (configuration not stated) | 0.0% | -6.8% | -9.7 | -0.5 | -3.3 | -0.4%
CN(C)c1ccc(C(=O)Nc2nnc(C3=COCCO3)o2)cc1 | 4.6% | u | -1.8 | u | -1.0 | u
C#CCNC(=O)C[C@@H]1C[C@@]2(C(=O)OC)CCCCC=C2N(CCCCCCCC)C1=O | x | 23.1µM* | -13.1 | 2.1 | -0.3 | 16.4µM*
O=C(Nc1ccc(OCC(=O)N2CCOCC2)cc1)c1cccc(Cl)c1 | 1.4% | 13.4% | -8.9 | -10.0 | 2.7 | 13.6%
COc1ccc(NC(=O)C[C@H]2C(=O)N(c3ccc(OC)cc3)C[C@@H]2c2ccc(Br)cc2)cc1 | x | 23.1µM* | -26.4 | -22.2 | -17.8 | u
CN(CC(=O)NCc1ccccc1)CC(=O)Nc1ccc(Cl)c(C(F)(F)F)c1 | 0.9% | 18.4µM* | -11.2 | -2.3 | 0.8 | 14.6µM*
COc1ccc(CN(CC2CCCO2)C(=O)CN2C(=O)C(C)Oc3ccc(C)cc32)cc1OC (configuration not stated) | -7.1%[56.1 µM] | 18.4µM* | -8.4 | -9.1 | 1.8 | u
Cc1ccc(N(CC(=O)NC(C)(C)C)C(=O)CNC(=O)c2cccs2)cc1 | 7.6% | u | -11.5 | -4.4 | 3.5 | 1.9%
SMILES | TDP1 inh | TDP1 cell noCPT | IL1B secr inh | Six1-Eya2 blk | CtBP-E1A blk | TDP1 cell CPT
COC(=O)[C@]1(CC(C)C)N[C@H](c2ccc(-c3ccccc3)cc2)[C@@H]2C(=O)N(C)C(=O)[C@@H]21 | 1.4% | u | -18.5 | -8.1 | -0.1 | u
CC(C)Cn1c(-c2cccs2)nc2ccccc21 | 3.6% | u | -11.7 | -2.1 | -4.3 | 16.4µM*
S=C(Nc1ccccc1)N1CCOCC1 | 4.8% | 11.9% | 1.3 | 7.6 | 1.0 | 4.9%
Cc1noc(C)c1S(=O)(=O)N1CCC(C(=O)NCCN2CCC(C)CC2)CC1 | 3.9% | 5.7% | -7.7 | 1.9 | 2.9 | -10.9%
Cc1ccc(S(=O)(=O)Nc2cccc(C(=O)NCc3cccnc3)c2)cc1F | 1.0% | 4.61µM* | 16.4 | -2.1 | -0.7 | u
COCCCNC(=O)c1c(NC(=O)c2cc(=O)c3ccccc3o2)sc2c1CCCC2 | 3.7% | 5.17µM* | x | x | x | -16.7%
O=C(CCCCn1c(=O)c2ccccc2n(CC(=O)NC2CCCC2)c1=O)NCc1ccco1 | 0.0% | -13.1% | -4.7 | -2.0 | -3.2 | -21.2%
CN1CCN(C(=O)C2CCN(S(=O)(=O)c3ccc4c(c3)oc(=O)n4C)CC2)CC1 | 2.6% | -1.0% | 4.6 | -6.6 | 0.9 | -7.4%
CCC(=O)c1cc2c(C)cc(=O)oc2c(C)c1OC | 0.0% | -7.8% | -0.4 | -15.8 | -21.2 | 8.4%
CCSc1ccccc1C(=O)Nc1nc2ccccc2c(=O)[nH]1 | -2.4% | 20.6µM* | 5.6 | -0.1 | -1.2 | u
CC1(C(=O)Nc2cnc3ccccc3c2)CCN1Cc1ccc(-c2ccccc2)o1 (configuration not stated) | x | 16.4µM* | -22.1 | -6.2 | -17.9 | u
CCOC(=O)[C@]12CCC=C1N(Cc1cccc3ccccc13)C(=O)[C@H](CC(=O)N1CCOCC1)C2 | x | u | -16.7 | -7.0 | -0.6 | u
CCOc1ccccc1NC(=O)c1sc2nc(C)nc(N3CCOCC3)c2c1C | 0.6% | u | 15.1 | 2.3 | 19.2 | 4.8%
CCN(C(=O)c1cccc(S(=O)(=O)N2CCc3ccccc32)c1)C1CCS(=O)(=O)C1 (configuration not stated) | 0.1%[56.1 µM] | u | 7.6 | 7.0 | x | u
CCOC(=O)[C@]12CCC=C1N(Cc1cccc3ccccc13)C(=O)[C@H](CC(=O)NCc1ccccc1)C2 | x | u | 0.0 | -13.5 | -1.9 | u
COc1cccc(NC(=O)c2sc3nc(N4CCOCC4)c4c(c3c2N)CCCC4)c1 | 2.7% | 23.1µM* | -5.9 | 9.3 | x | 25.9µM*
Cc1cc(C)c(C(CC(=O)c2cccs2)C(C#N)C#N)c(C)c1 (configuration not stated) | 0.0% | 25.9µM* | -104.6* | -8.5 | -1.7 | u
O=C(CCN1C(=O)C2CC=CCC2C1=O)OCC(=O)c1ccc(F)cc1 (configuration not stated) | 0.5% | 8.9% | 8.2 | -0.3 | x | -4.1%
CC(C)(C)c1ccc(C(=O)NNC(=S)NC(=O)c2cccnc2)cc1 | x | 7.31µM* | 83.0 | 0.1 | -1.1 | 7.31µM*
Cc1cccn2cc(CCNC(=O)c3ccc(Br)o3)nc12 | -1.0% | -19.0% | 18.3 | 4.4 | -0.8 | -10.1%
Cc1ccc(C(=O)C2CCN(CC(=O)NCc3ccc(F)cc3)CC2)cc1 | x | -6.8% | -5.7 | 7.6 | 5.2 | u
